Test results published in PMC5540273 (PLoS ONE, 2017).

Experiments:
Details in all cases: concentration: 1 μM, replicates: in singlicate; n = 1
HASPIN = tested on: T1, HASPIN
T1 construct: gene GSG2

HCK = tested on: HCK
HIPK1 = tested on: HIPK1
HIPK2 = tested on: HIPK2
HIPK3 = tested on: HIPK3
HIPK4 = tested on: HIPK4
HPK1 = tested on: HPK1
HUNK = tested on: HUNK
ICK = tested on: ICK
IGF1R = tested on: IGF1R
IKK-alpha = tested on: T2, IKK-alpha
T2 construct: gene CHUK

IKK-beta = tested on: T3, IKK-beta
T3 construct: gene IKBKB

IKK-epsilon = tested on: T4, IKK-epsilon
T4 construct: gene IKBKE

INSRR = tested on: INSRR
INSR = tested on: INSR
IRAK1 = tested on: IRAK1
IRAK3 = tested on: IRAK3
IRAK4 = tested on: IRAK4
ITK = tested on: ITK
[1] = tested on: JAK1(JH1domain-catalytic)
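Also: KINOMEscan kinase panel screen.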

Row | Compound | %Inh (HASPIN) [%] | %Inh (HCK) [%] | %Inh (HIPK1) [%] | %Inh (HIPK2) [%] | %Inh (HIPK3) [%] | %Inh (HIPK4) [%] | %Inh (HPK1) [%] | %Inh (HUNK) [%] | %Inh (ICK) [%] | %Inh (IGF1R) [%] | %Inh (IKK-alpha) [%] | %Inh (IKK-beta) [%] | %Inh (IKK-epsilon) [%] | %Inh (INSRR) [%] | %Inh (INSR) [%] | %Inh (IRAK1) [%] | %Inh (IRAK3) [%] | %Inh (IRAK4) [%] | %Inh (ITK) [%] | %Inh [1] [%]
1 | CCNC(=O)/C=C/c1n[nH]c2cc(Sc3ccccc3C(=O)NC)ccc12 | 14 | 7 | 23 | 2 | 22 | 0 | 8 | 0 | 0 | 10 | 26 | 20 | 8 | 34 | 0 | 33 | 9 | 0 | 0 | 0
2 | CC(C)c1nc(-c2ccc(F)c(NS(=O)(=O)c3c(F)cccc3F)c2)c(-c2ccnc(Nc3ccc(N4CCOCC4)nc3)n2)s1 [GSK1804250] | 18 | 98.4 | 17 | 0 | 30 | 72 | 56 | 7 | 0 | 8 | 0 | 0 | 23 | 2 | 11 | 0 | 3 | 0 | 9 | 17
3 | CN(c1ccc2c(c1)nc(NCc1ccccc1)n2C)c1ccnc(Nc2ccc(CS(C)(=O)=O)cc2)n1.Cl [GW811603] | 3 | 49 | 41 | 46 | 0 | 38 | 72 | 0 | 29 | 6 | 0 | 0 | 0 | 44 | 10 | 0 | 0 | 0 | 0 | 12
4 | COc1cc(Nc2nccc(N3CCC(NS(=O)(=O)c4ccc(NC(C)=O)cc4)CC3)n2)cc(OC)c1OC [GSK1379825] | 0 | 0 | 0 | 0 | 15 | 0 | 86 | 0 | 0 | 0 | 24 | 14 | 11 | 0 | 0 | 74 | 85 | 44 | 17 | 20
5 | COc1ccc(C)c(Nc2ccnc(Nc3ccc(-c4cnc[nH]4)cc3)n2)c1.Cl [GW784041] | 0 | 63 | 48 | 0 | 0 | 30 | 0 | 0 | 0 | 12 | 0 | 0 | 0 | 0 | 0 | 0 | 35 | 0 | 18 | 100
6 | COc1cccc2c(-c3ccncc3)c(-c3ccc(F)cc3)nn12 [GW468513] | 15 | 0 | 0 | 0 | 10 | 4 | 37 | 18 | 9 | 9 | 0 | 14 | 3 | 9 | 11 | 28 | 24 | 7 | 8 | 0
7 | Nc1cccc(-c2ccc3c(N)n[nH]c3c2)c1 [GSK2193613] | 90.5 | 0 | 0 | 0 | 100 | 0 | 48 | 23 | 0 | 8 | 0 | 0 | 11 | 0 | 0 | 10 | 0 | 0 | 10 | 0
8 | O=C(Nc1c(F)cccc1F)c1cc(C(=O)c2ccccc2F)c[nH]1 [GSK1326180] | 22 | 0 | 0 | 44 | 0 | 0 | 50 | 24 | 0 | 18 | 0 | 0 | 0 | 5 | 17 | 0 | 7 | 0 | 0 | 3
9 | O=C(Nc1n[nH]c2nc(-c3cccc(O)c3)ccc12)C1CC1 [SB-711805] | 45 | 15 | 57 | 27 | 31 | 7 | 0 | 0 | 53 | 0 | 0 | 0 | 0 | 0 | 0 | 0 | 0 | 0 | 0 | 0
10 | Cc1ccc(NC(=O)c2cccc(N3CCCCC3)c2)cc1-c1ccc(C(=O)NCC2CC2)cc1 [GSK1917008] | 0 | 0 | 0 | 0 | 14 | 17 | 38 | 0 | 23 | 9 | 54 | 29 | 15 | 4 | 12 | 17 | 11 | 20 | 26 | 0
11 | Cc1ccc(C)c(NC(=O)Nc2ccc(C)c(-c3ccc(C(=O)Nc4ccncc4)cc3)c2)c1 [GSK1398473] | 0 | 92.4 | 0 | 0 | 12 | 0 | 36 | 0 | 8 | 0 | 0 | 8 | 0 | 0 | 0 | 5 | 1 | 19 | 13 | 0
12 | Cc1nn2c(=O)cc(N3CCO[C@H](C)C3)nc2n1Cc1cccc(Cl)c1Cl [GSK2373693] | 3 | 22 | 10 | 30 | 78 | 0 | 25 | 0 | 15 | 10 | 36 | 81 | 0 | 0 | 4 | 78 | 0 | 25 | 15 | 9
13 | CS(=O)(=O)c1cccc(CNc2nc(Nc3ccc4c(c3)CCC(=O)N4)ncc2C(F)(F)F)c1 | 0 | 0 | 31 | 3 | 0 | 22 | 41 | 0 | 0 | 5 | 0 | 0 | 48 | 20 | 16 | 0 | 22 | 0 | 0 | 50
14 | COc1cc(Nc2nccc(N3CCC(NC(=O)Nc4ccc5c(c4)OCO5)C3)n2)cc(OC)c1OC (stereo not shown) [GSK1379766] | 0 | 0 | 0 | 0 | 16 | 0 | 78 | 0 | 26 | 0 | 27 | 11 | 29 | 0 | 25 | 80 | 85 | 44 | 10 | 12
15 | Cc1cc(-c2c(-c3ccc(F)cc3)ncn2CCCN2CCOCC2)nc(N)n1 [SB-222517] | 0 | 27 | 44 | 0 | 18 | 0 | 12 | 0 | 0 | 10 | 0 | 0 | 0 | 26 | 8 | 0 | 0 | 0 | 6 | 0
16 | COC(=O)Nc1nc2cc(Oc3ccc(NC(=O)Nc4cccc(SC)c4)cc3)ccc2[nH]1.Cl [GW697999] | 0 | 12 | 5 | 0 | 1 | 36 | 30 | 28 | 0 | 5 | 35 | 0 | 10 | 0 | 0 | 36 | 24 | 12 | 26 | 2
17 | Cc1ccc(-c2ccc3occ(-c4ccc(S(C)=O)cc4)c3c2)nn1 (stereo not shown) | 42 | 0 | 42 | 2 | 0 | 0 | 0 | 0 | 0 | 0 | 0 | 0 | 0 | 0 | 0 | 0 | 0 | 5 | 0 | 0
